± gives the standard deviation of the averaged measurements.

In this assay the test system is iBMDM (immortalised mouse bone-marrow-derived macrophages), LPS-stimulated. Kind of assay: mitochondrial superoxide (MitoSOX fluorescence) fold increase over unstimulated control; higher = more LPS-induced mitochondrial ROS (less inhibition). Particulars: inhibitor concentration: 500 nM, LPS: 100 ng/ml. Summed up:
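After 20 h in phenol-red-free 1% FCS/DMEM in black 96-well plates, immortalised mouse bone-marrow-derived macrophages were exposed to kinase inhibitors (500 nM) for 30 min, 1 μM MitoSox for 10 min and then LPS (100 ng/ml). A ClarioStar plate reader recorded fluorescence at 510/580 nm every 60 min for 4 h. The reported mitochondrial superoxide is the mean fold induction versus untreated macrophages over triplicate wells.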

Consider `NCC(=O)Nc1ccc(-n2nc(C(F)(F)F)cc2-c2ccc3c(ccc4ccccc43)c2)cc1`, for which the mitochondrial superoxide is 1.414 ± 0.012 (time after LPS: 1 h), 1.41 ± 0.031 (time after LPS: 2 h) and 1.49 ± 0.087 (time after LPS: 4 h).

For the compound `COc1ccc(CNC(=O)Nc2ncc([N+](=O)[O-])s2)cc1`, the mitochondrial superoxide is, setting by setting: (time after LPS: 1 h) 1.47 ± 0.037; (time after LPS: 2 h) 1.54 ± 0.026; (time after LPS: 4 h) 1.6 ± 0.096.

Regarding `N#CC1(c2ccc(NC(=O)c3cccnc3NCc3ccncc3)cc2)CCCC1` [Apatinib], the mitochondrial superoxide reads like this: (time after LPS: 1 h) 1.09 ± 0.056; (time after LPS: 2 h) 1.18 ± 0.021; (time after LPS: 4 h) 1.36 ± 0.018.

Consider `CNC(=O)c1nn(C)c2c1C(C)(C)Cc1cnc(Nc3ccc(N4CCN(C)CC4)cc3)nc1-2`, for which the mitochondrial superoxide stood at 1.31 ± 0.016 (time after LPS: 1 h), 1.38 ± 0.086 (time after LPS: 2 h) and 1.64 ± 0.064 (time after LPS: 4 h).

For the compound `Cn1c(=O)c(F)c(Nc2ccc(I)cc2F)c2c(=O)n(C[C@@H](O)CO)cnc21`, the mitochondrial superoxide by setting is: (time after LPS: 1 h) 1.36 ± 0.021; (time after LPS: 2 h) 1.39 ± 0.028; (time after LPS: 4 h) 1.51 ± 0.055.

The compound `Cc1cc(O)c2c(c1)C(=O)c1cccc(O)c1C2=O` [Chrysophanic Acid] came in with a mitochondrial superoxide (time after LPS: 1 h) of 1.29 ± 0.11, a mitochondrial superoxide (time after LPS: 2 h) of 1.36 ± 0.097 and a mitochondrial superoxide (time after LPS: 4 h) of 1.48 ± 0.022.

On to `CN(C)CCOc1ccc(-c2nc(-c3ccncc3)c(-c3ccc4c(c3)CC/C4=N\O)[nH]2)cc1`, for which the mitochondrial superoxide came out at 1.07 ± 0.036 (time after LPS: 1 h), 1.15 ± 0.075 (time after LPS: 2 h) and 1.31 ± 0.083 (time after LPS: 4 h).

For `Nc1ccc(-c2ccc3ncc4ccc(=O)n(-c5cccc(C(F)(F)F)c5)c4c3c2)cn1` [Torin 2], the mitochondrial superoxide is, setting by setting: (time after LPS: 1 h) 1.18 ± 0.042; (time after LPS: 2 h) 1.17 ± 0.05; (time after LPS: 4 h) 1.24 ± 0.1.

Consider `CNC(=O)c1cc(Oc2ccc(NC(=O)Nc3ccc(Cl)c(C(F)(F)F)c3)c(F)c2)ccn1` [Regorafenib (BAY 73-4506)], for which the mitochondrial superoxide was 1.5 ± 0.04 (time after LPS: 1 h), 1.68 ± 0.057 (time after LPS: 2 h) and 1.71 ± 0.062 (time after LPS: 4 h).

On to `N#CCNC(=O)c1ccc(-c2ccnc(Nc3ccc(N4CCOCC4)cc3)n2)cc1`, for which the mitochondrial superoxide is, setting by setting: (time after LPS: 1 h) 1.05 ± 0.071; (time after LPS: 2 h) 1.17 ± 0.017; (time after LPS: 4 h) 1.27 ± 0.13.

On to `CC(C)(C)c1nc(-c2cccc(NS(=O)(=O)c3c(F)cccc3F)c2F)c(-c2ccnc(N)n2)s1`, for which the mitochondrial superoxide (time after LPS: 1 h) was found to be 1.25 ± 0.046, the mitochondrial superoxide (time after LPS: 2 h) stood at 1.43 ± 0.054 and the mitochondrial superoxide (time after LPS: 4 h) is 1.73 ± 0.12.

Take `CCCS(=O)(=O)Nc1ccc(F)c(C(=O)c2c[nH]c3ncc(Cl)cc23)c1F`: the mitochondrial superoxide stood at 1.24 ± 0.15 (time after LPS: 1 h), 1.26 ± 0.15 (time after LPS: 2 h) and 1.34 ± 0.21 (time after LPS: 4 h).

As to `O=P(O)(O)C(O)(Cn1ccnc1)P(=O)(O)O` [Zoledronic Acid], the mitochondrial superoxide is, setting by setting: (time after LPS: 1 h) 1.27 ± 0.02; (time after LPS: 2 h) 1.29 ± 0.085; (time after LPS: 4 h) 1.4 ± 0.16.

For `O=C(NOCC1CC1)c1ccc(F)c(F)c1Nc1ccc(I)cc1Cl`, the mitochondrial superoxide amounted to 1.57 ± 0.11 (time after LPS: 1 h), 1.59 ± 0.071 (time after LPS: 2 h) and 1.9 ± 0.1 (time after LPS: 4 h).

Consider `Cc1c(NC(=O)OC[C@@H]2COCCN2)cn2ncnc(Nc3ccc4c(cnn4Cc4cccc(F)c4)c3)c12`, for which the mitochondrial superoxide is, setting by setting: (time after LPS: 1 h) 1.57 ± 0.034; (time after LPS: 2 h) 1.74 ± 0.077; (time after LPS: 4 h) 1.9 ± 0.045.

With `COc1cc(N2CCC(N)CC2)ccc1Nc1ncc(Cl)c(-c2c[nH]c3ccccc23)n1`, the mitochondrial superoxide was found to be 1.21 ± 0.018 (time after LPS: 1 h), 1.27 ± 0.025 (time after LPS: 2 h) and 1.36 ± 0.057 (time after LPS: 4 h).

As to `CCC[C@H](NC(=O)/C(C#N)=C/c1cccc(Br)n1)c1ccccc1` [Degrasyn (WP1130)], the mitochondrial superoxide amounted to 1.18 ± 0.047 (time after LPS: 1 h), 1.34 ± 0.032 (time after LPS: 2 h) and 1.48 ± 0.038 (time after LPS: 4 h).

`Cc1ccc(Nc2nccc(N(C)c3ccc4c(C)n(C)nc4c3)n2)cc1S(N)(=O)=O`: the mitochondrial superoxide by setting is: (time after LPS: 1 h) 1.46 ± 0.059; (time after LPS: 2 h) 1.563 ± 0.0056; (time after LPS: 4 h) 1.65 ± 0.11.

Regarding `C=CC(=O)Nc1ccc2ncnc(Nc3cccc(Br)c3)c2c1`, the mitochondrial superoxide by setting is: (time after LPS: 1 h) 1.12 ± 0.053; (time after LPS: 2 h) 1.29 ± 0.027; (time after LPS: 4 h) 1.3 ± 0.061.

With `CN(C[C@@H]1COCCO1)S(=O)(=O)Nc1ccc2ccc3ncc(-c4cnn(C)c4)cc3c(=O)c2c1`, the mitochondrial superoxide worked out at 1.26 ± 0.029 (time after LPS: 1 h), 1.51 ± 0.054 (time after LPS: 2 h) and 1.76 ± 0.048 (time after LPS: 4 h).

Regarding `Cc1[nH]nc2ccc(-c3cncc(OC[C@@H](N)Cc4ccccc4)c3)cc12`, the mitochondrial superoxide turned out to be 1.24 ± 0.1 (time after LPS: 1 h), 1.43 ± 0.11 (time after LPS: 2 h) and 1.68 ± 0.098 (time after LPS: 4 h).

On to `CS(=O)(=O)c1ccc(-c2cnc(N)c(C(=O)Nc3ccccc3)n2)cc1`, for which the mitochondrial superoxide worked out at 1.23 ± 0.053 (time after LPS: 1 h), 1.46 ± 0.052 (time after LPS: 2 h) and 1.6 ± 0.078 (time after LPS: 4 h).

These data come from the supplement of paper PMC7393113.
